Results from PubChem BioAssay (EPA / NIEHS).
Results filed as inconclusive are left out. Active and inactive are the calls of the source. How the source made its calls, unless noted: active means hit-call score of the fitted dose curve at least 0.9, where 1 is the maximum; inconclusive means response in the unintended direction; inactive means score below 0.9.

Assays:
[1] = read-out: Thyroid Hormone Responsive (THRSP), THRSP (gene 7069); test: LTEA_HepaRG_THRSP: Life Technologies and Expression Analysis (LTEA) Assay for Thyroid Hormone Responsive (THRSP) using HepaRG (AID 2283536; active means hit-call score of the fitted dose curve at least 0.9, where 1 is the maximum; inactive means score below 0.9); details: mRNA level, 48 h; actives raise or lower the signal
Method in brief: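 mRNA induction or loss relative to 0.5% DMSO vehicle was fitted bidirectionally across an eight-point curve whose highest exposure was 100 uM. Human HepaRG liver cells received chemicals in duplicate over 48 h before RNA extraction.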

[2] = read-out: UDP glucuronosyltransferase (UGT1A1), UGT1A1 (gene 54658); test: LTEA_HepaRG_UGT1A1: Life Technologies and Expression Analysis (LTEA) Assay for UDP glucuronosyltransferase (UGT1A1) using HepaRG (AID 2283538; active means hit-call score of the fitted dose curve at least 0.9, where 1 is the maximum; inactive means score below 0.9); details: mRNA level, 48 h; actives raise or lower the signal
Method in brief: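 Readout is UGT1A1 transcript level by qRT-PCR, normalized to three housekeeping genes, after 48 h chemical treatment of HepaRG cells. Concentrations ran from 100 uM down in half-log steps with 0.5% DMSO, and gain or loss relative to DMSO was fitted.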

[3] = read-out: UDP glucuronosyltransferase (UGT1A6), UGT1A6 (gene 54578); test: LTEA_HepaRG_UGT1A6: Life Technologies and Expression Analysis (LTEA) Assay for UDP glucuronosyltransferase (UGT1A6) using HepaRG (AID 2283539; active means hit-call score of the fitted dose curve at least 0.9, where 1 is the maximum; inactive means score below 0.9); details: mRNA level, 48 h; actives raise or lower the signal
Method in brief: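 Differentiated HepaRG cells, ~100,000/well, were exposed for 48 h in serum-free induction medium with 0.5% DMSO to 8-point half-log series topping at 100 uM, in duplicate. mRNA measured by Fluidigm TaqMan qRT-PCR, normalized to ACTB, GAPDH and POLR2A.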

[4] = read-out: X-box binding protein 1 (XBP1), XBP1 (gene 7494); test: LTEA_HepaRG_XBP1: Life Technologies and Expression Analysis (LTEA) Assay for X-box binding protein 1 (XBP1) using HepaRG (AID 2283540; active means hit-call score of the fitted dose curve at least 0.9, where 1 is the maximum; inactive means score below 0.9); details: mRNA level, 48 h; actives raise or lower the signal
Method in brief: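 Differentiated human HepaRG cells in serum-free induction medium exposed 48 h in duplicate to eight half-log concentrations up to 100 uM in 0.5% DMSO. XBP1 mRNA measured by Fluidigm TaqMan qRT-PCR, normalized to ACTB, GAPDH, POLR2A; bidirectional fitting against DMSO.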

[5] = LTEA_HepaRG_LDH_cytotoxicity: Cytotoxicity Assessment in the Life Technologies and Expression Analysis (LTEA) Assay (AID 2283563);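 on AC50: LDH activity released into spent culture medium as a marker of cell death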
Method in brief: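 Differentiated HepaRG cells in serum-free induction medium, exposed 48 h in duplicate to 8 half-log concentrations up to 100 uM in 0.5% DMSO. Cytotoxicity from LDH measured in spent medium, fit relative to DMSO.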

[6] = ATG_XTT_Cytotoxicity: Cytotoxicity Assessment in the Attagene TRANS-FACTORIAL HepG2 Assay (AID 2283584);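 on AC50: XTT signal for cell number as viability in transfected HepG2 cells; cells exposed to compound for 24 h before reading; active means loss of viability signal versus DMSO baseline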
Method in brief: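 HepG2 cells transiently transfected with GAL4-UAS multiple reporter units, dosed 24 h; cytotoxicity read by XTT as loss of signal versus DMSO baseline.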

[7] = Tanguay_ZF_120hpf_MORT_legacy: (Legacy) Oregon State University Tanguay Lab 120 Hour Post-fertilization zebrafish Assay for Mortality (AID 2283633);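 on AC50: fitted as increase in binary mortality versus DMSO negative control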
Method in brief: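 Dechorionated Tropical 5D wild-type zebrafish embryos, one per well from 6 hpf, static exposure in 0.64% DMSO at 28C until 120 hpf. Mortality scored as binary by brightfield microscopy at 24 and 120 hpf.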

[8] = Tanguay_ZF_120hpf_YSE_legacy: (Legacy) Oregon State University Tanguay Lab 120 Hour Post-fertilization zebrafish Assay for Yolk Sac Edema (AID 2283634)
Method in brief: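 Dechorionated Tropical 5D wild-type zebrafish embryos were exposed statically, one per well, from 6 to 120 hpf at 28C in 0.64% DMSO. Yolk sac edema was scored present/absent by brightfield at 120 hpf, and dead embryos were excluded.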

[9] = Tanguay_ZF_120hpf_AXIS_legacy: (Legacy) Oregon State University Tanguay Lab 120 Hour Post-fertilization zebrafish Assay for Body Axis Malformation (AID 2283635)
Method in brief: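 Dechorionated wild-type Tropical 5D zebrafish embryos, one per well, statically exposed from 6 hpf to 120 hpf at 28C in 0.64% DMSO final. Body axis malformation scored present/absent by brightfield microscopy at 120 hpf; dead embryos excluded.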

[10] = Tanguay_ZF_120hpf_EYE_legacy: (Legacy) Oregon State University Tanguay Lab 120 Hour Post-fertilization zebrafish Assay for Eye Malformation (AID 2283636)
Method in brief: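 Read-out is binary presence or absence of eye malformation, scored by brightfield microscopy at 120 hpf. Single larvae were exposed from 6 hpf in embryo medium containing 0.64% DMSO, with DMSO as baseline.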

[11] = Tanguay_ZF_120hpf_SNOU_legacy: (Legacy) Oregon State University Tanguay Lab 120 Hour Post-fertilization zebrafish Assay for Snout Malformation (AID 2283637)
Method in brief: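 Snout malformation read as a yes/no call on brightfield images of 120 hpf larvae (Tropical 5D strain). Static exposure began at 6 hpf on dechorionated embryos in 0.64% DMSO, with gain of signal analysed versus DMSO controls.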

Measured: AC50

O=C(O)c1cccnc1
not listed: [11]
inactive: all other assays above

CC(=O)CC(c1ccccc1)c1c(O)c2ccccc2oc1=O (stereo not drawn)
active: [1] 34.5 µM
not listed: [3] | [10] | [11]
inactive: all other assays above

C/C=C/c1ccc(OC)cc1
not listed: [3] | [9]
inactive: all other assays above

O=C(NS(=O)(=O)/C=C/c1cccs1)c1ccc(F)cc1Br
active: [2] 14 µM
not listed: [6]
inactive: all other assays above

CC(N)=O
inactive: all assays above

CC(COCC(C)OC(=O)c1ccccc1)OC(=O)c1ccccc1 (stereo not drawn)
not listed: [3] | [6]
inactive: all other assays above

Nc1nc(=S)c2[nH]cnc2[nH]1
active: [1] 9.18 µM | [3] 5.91 µM | [4] 15.7 µM | [5] 32.9 µM
inactive: all other assays above

CCCCOC(=O)CCCCC(=O)OCCCC
inactive: [1] | [2] | [4] | [5] | [7] | [8]

Cc1occc(=O)c1O
not listed: [3] | [11]
inactive: all other assays above

CSc1ccc(Oc2ccc(S(N)(=O)=O)cc2CN(C)C)cc1C
active: [5] 81.4 µM
not listed: [3] | [6] | [11]
inactive: all other assays above

CC(=O)O
not listed: [5] | [11]
inactive: all other assays above

N[C@@H](Cc1c[nH]c2ccccc12)C(=O)O
not listed: [3] | [9] | [11]
inactive: all other assays above

O=C1CCCCC1
inactive: all assays above

Cc1cn([C@H]2C=C[C@@H](CO)O2)c(=O)[nH]c1=O
not listed: [3]
inactive: all other assays above

CC(=O)OC1CC(C)OC(C)O1 (stereo not drawn)
not listed: [3]
inactive: all other assays above

CCCC(=O)O
not listed: [3] | [6] | [11]
inactive: all other assays above

C#CC(O)C(CC)CCCC (stereo not drawn)
not listed: [3] | [6]
inactive: all other assays above

CC(C)NCC(O)c1ccc(O)c(O)c1 (stereo not drawn)
inactive: [3] | [7] | [8] | [9] | [10]
active: [1] 0.179 µM | [2] 0.111 µM

CC(C)OC(=O)C(C)(C)Oc1ccc(C(=O)c2ccc(Cl)cc2)cc1
active: [2] 3.76 µM | [3] 0.0504 µM
not listed: [8] | [9] | [11]
inactive: all other assays above

CC(C)c1cccc(C(C)C)c1
not listed: [1] | [6] | [8] | [11]
inactive: all other assays above

Cc1ccc(-c2cc(C(F)(F)F)nn2-c2ccc(S(N)(=O)=O)cc2)cc1
active: [2] 86.3 µM | [4] 50 µM | [5] 74.4 µM | [6] 149 µM
not listed: [3]
inactive: all other assays above

Cn1cnc2c1c(=O)[nH]c(=O)n2C
inactive: all assays above

NC1CCCCC1
not listed: [3]
inactive: all other assays above

O=NO
not listed: [6]
inactive: all other assays above

O=C(N[C@@H](c1ccccc1)[C@@H]1CCCCN1)c1cccc(C(F)(F)F)c1Cl
inactive: [1] | [4] | [8] | [9] | [10]
active: [2] 57.7 µM | [5] 43 µM | [7] 26.6 µM

CC(=O)OCC(COC(C)=O)OC(C)=O
not listed: [9] | [11]
inactive: all other assays above

CCCCCCC(C=O)=Cc1ccccc1
not listed: [3] | [11]
inactive: all other assays above

C/C=C/C=C/C(=O)O
active: [2] 0.171 µM
not listed: [8] | [11]
inactive: all other assays above

O=C1NC(=O)C(c2ccccc2)(c2ccccc2)N1
active: [2] 19.3 µM
not listed: [3] | [11]
inactive: all other assays above

CC(=O)O[C@]1(C(C)=O)CC[C@H]2[C@@H]3C=C(Cl)C4=CC(=O)[C@@H]5C[C@@H]5[C@]4(C)[C@H]3CC[C@@]21C
active: [2] 72.3 µM | [3] 73.3 µM | [5] 53.7 µM
inactive: all other assays above

CC(=O)[C@@]1(O)CC[C@H]2[C@@H]3CCC4=CC(=O)CC[C@]4(C)[C@H]3CC[C@@]21C
active: [1] 50 µM
not listed: [3] | [11]
inactive: all other assays above
